Measurements published in the supplement of paper PMC10849652.
The full data set covers some 7,900 targets. This sample favours those with a hit. About 0.6% of all pairs of compound and target were hits.

Key:
Assay in all cases: log2 fold change, soluble protein after heating vs DMSO (PISA); higher = thermal stabilisation; K562 cells, 10 uM, 30 min; active = over 0.2 and 3.5 SD of the protein, either way, in both replicates (recomputed)
erlotinib = compound: C#Cc1cccc(Nc2ncnc3cc(OCCOC)c(OCCOC)cc23)c1 [erlotinib]
Procedure, shortened: (§1)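 K562 cells at 2×10^6 cells/mL were given 10 μM compound for 30 min. Aliquots then went through 3 min of heating across 48°C-58°C, were pooled, and were extracted in PBS with 0.5% NP-40 at 4°C, and the supernatant after 21,000xg for 90 min was quantified by TMTpro 16plex LC-MS/MS with channel sums equalised. Thermal stability relative to control samples, from duplicates, is given as log2 fold change.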

[1] = compound: C/C(=N\NC(=O)C1=CC(=CC=C1)S(=O)(=O)N2CCOCC2)/C3=C(C=CC(=C3)Cl)O
Procedure, shortened: as §1

[2] = compound: C1=CC(=C(C=C1Cl)C2=NC3=NC=CN=C3C(=N2)NC4=CC=NC=C4)F
Procedure, shortened: as §1

[3] = compound: C1=CC(=CC=C1C2=NC3=C(N2)C=C(C=C3)C(=O)N)OC4=CC=C(C=C4)Cl
Procedure, shortened: as §1

[4] = compound: C1=CC2=C(C=CC(=C2)/C=C\3/C(=O)NC(=NCC4=CC=CS4)S3)N=C1
Procedure, shortened: as §1

[5] = compound: C1=CC2=NC=CN=C2C=C1/C=C/3\C(=O)NC(=O)S3
Procedure, shortened: as §1

[6] = compound: C1=CC=C(C=C1)C2=NC(=C(N2)C3=CC=NC=C3)C4=CC(=C(C=C4)Cl)O
Procedure, shortened: as §1

[7] = compound: C1=CC=C2C(=C1)C3=NNC4=CC=CC(=C43)C2=O
Procedure, shortened: as §1

[8] = compound: C1CCN(C1)C(=O)NC2=CC=CC(=C2)NC3=NC=C(C(=N3)NCCC4=CN=CN4)Br
Procedure, shortened: as §1

[9] = compound: C1CN(CCC1(CC2=CC=C(C=C2)Cl)N)C3=NC=NC4=C3C=CN4
Procedure, shortened: as §1

IRAK-1-4 Inhibitor I = compound: C1COCCN1CCN2C3=CC=CC=C3N=C2NC(=O)C4=CC(=CC=C4)[N+](=O)[O-] [IRAK-1-4 Inhibitor I]
Procedure, shortened: as §1

ibrutinib = compound: C=CC(=O)N1CCC[C@@H](n2nc(-c3ccc(Oc4ccccc4)cc3)c3c(N)ncnc32)C1 [ibrutinib]
Procedure, shortened: as §1

[10] = compound: CC(=O)c1cnc2ccc(-c3cc(Cl)c(O)c(Cl)c3)nc2c1N[C@H]1CC[C@H](CN(C)C)CC1
Procedure, shortened: as §1

ralimetinib = compound: CC(C)(C)Cn1c(N)nc2ccc(-c3[nH]c(C(C)(C)C)nc3-c3ccc(F)cc3)nc21 [ralimetinib]
Procedure, shortened: as §1

[11] = compound: CC(C)(O)CC(=O)NCCn1ccc2ncnc(Nc3ccc(Oc4cccc(C(F)(F)F)c4)c(Cl)c3)c21
Procedure, shortened: as §1

[12] = compound: CC(C)C1=C2N=C(C=C(N2N=C1)NCC3=CC=CC=C3)NCCCCCCN
Procedure, shortened: as §1

[13] = compound: CC(C)C[C@@H](C=O)NC(=O)[C@H](CC(C)C)NC(=O)[C@H](CC(C)C)NC(=O)OCc1ccccc1
Procedure, shortened: as §1

pinometostat = compound: CC(C)N(C[C@H]1O[C@@H](n2cnc3c(N)ncnc32)[C@H](O)[C@@H]1O)[C@H]1C[C@@H](CCc2nc3cc(C(C)(C)C)ccc3[nH]2)C1 [pinometostat]
Procedure, shortened: as §1

[14] = compound: CC1=C(C(CC(=O)N1)C2=CC=C(C=C2)C(F)(F)F)C(=O)NC3=C(C=C4C(=C3)C=NN4)F
Procedure, shortened: as §1

[15] = compound: CC1=C(C2=C(C=C1)C(=O)C3=CC=CC=C3N2CCCN)C
Procedure, shortened: as §1

Measured: log2 fold change

SGPL1 (UniProt O95470)
inactive: erlotinib -0.038 | [1] -0.019 | [2] -0.088 | [3] -0.047 | [4] 0.05 | [5] -0.029 | [6] 0.01 | [7] -0.001 | [8] -0.035 | [9] -0.145 | IRAK-1-4 Inhibitor I -0.05 | ibrutinib -0.018 | [10] -0.045 | ralimetinib 0.159 | [11] 0.017 | [12] 0.06 | [13] 0.002 | pinometostat 0.1 | [14] -0.025 | [15] 0.146

SEC31A (UniProt O94979)
Chain of UniProt O94979 (O94979 whole entry, looked up): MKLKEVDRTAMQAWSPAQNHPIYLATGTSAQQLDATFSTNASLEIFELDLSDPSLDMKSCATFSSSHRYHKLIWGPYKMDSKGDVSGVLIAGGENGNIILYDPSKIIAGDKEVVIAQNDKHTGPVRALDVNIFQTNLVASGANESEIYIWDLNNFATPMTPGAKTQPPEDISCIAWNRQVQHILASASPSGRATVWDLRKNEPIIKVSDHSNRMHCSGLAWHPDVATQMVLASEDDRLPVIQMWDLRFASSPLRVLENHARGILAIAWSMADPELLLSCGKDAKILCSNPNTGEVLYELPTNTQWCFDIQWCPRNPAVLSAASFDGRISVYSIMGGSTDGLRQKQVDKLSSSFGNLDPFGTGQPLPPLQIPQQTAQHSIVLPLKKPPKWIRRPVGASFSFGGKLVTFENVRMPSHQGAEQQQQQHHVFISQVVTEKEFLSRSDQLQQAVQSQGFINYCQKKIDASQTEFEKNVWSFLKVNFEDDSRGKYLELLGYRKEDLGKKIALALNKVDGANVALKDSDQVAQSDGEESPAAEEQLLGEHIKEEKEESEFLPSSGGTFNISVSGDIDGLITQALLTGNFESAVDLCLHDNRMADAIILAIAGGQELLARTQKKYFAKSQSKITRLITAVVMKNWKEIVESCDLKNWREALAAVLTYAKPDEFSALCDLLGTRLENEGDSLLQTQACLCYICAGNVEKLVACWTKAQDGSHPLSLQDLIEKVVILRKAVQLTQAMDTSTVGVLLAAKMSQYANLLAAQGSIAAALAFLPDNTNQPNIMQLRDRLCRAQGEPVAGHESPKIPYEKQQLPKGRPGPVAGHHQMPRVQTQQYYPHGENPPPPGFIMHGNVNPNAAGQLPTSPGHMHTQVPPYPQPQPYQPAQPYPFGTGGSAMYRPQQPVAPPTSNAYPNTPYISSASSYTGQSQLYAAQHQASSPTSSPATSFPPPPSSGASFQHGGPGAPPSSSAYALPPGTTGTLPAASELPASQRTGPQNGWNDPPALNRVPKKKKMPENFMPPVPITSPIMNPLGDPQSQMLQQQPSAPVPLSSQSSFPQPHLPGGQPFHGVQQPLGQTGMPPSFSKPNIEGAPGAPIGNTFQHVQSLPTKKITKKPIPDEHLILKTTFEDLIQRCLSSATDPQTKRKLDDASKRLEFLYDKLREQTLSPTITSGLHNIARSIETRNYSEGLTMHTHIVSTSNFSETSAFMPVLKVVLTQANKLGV
inactive: erlotinib 0.049 | [1] 0.023 | [2] 0.006 | [3] -0.025 | [4] 0.094 | [5] 0.016 | [6] -0.045 | [7] 0.023 | [8] -0.06 | [9] -0.025 | IRAK-1-4 Inhibitor I -0.076 | ibrutinib -0.11 | [10] 0.005 | ralimetinib 0.028 | [11] -0.054 | [12] -0.008 | [13] 0.033 | pinometostat 0.071 | [14] 0.016 | [15] 0.095

RSL1D1 (UniProt O76021)
inactive: erlotinib -0.115 | [1] -0.156 | [2] -0.504 | [3] 0.073 | [4] -0.054 | [5] 0.057 | [6] -0.141 | [7] -0.086 | [8] 0.016 | [9] -0.193 | IRAK-1-4 Inhibitor I -0.071 | ibrutinib -0.011 | [10] 0.22 | ralimetinib 0.105 | [11] 0.212 | [12] 0.538 | [13] 0.076 | pinometostat 0.393 | [14] -0.072 | [15] -0.299

RIC8A isoform 3 (UniProt Q9NPQ8)
inactive: erlotinib 0.063 | [1] 0.114 | [2] 0 | [3] -0.031 | [4] 0.114 | [5] -0.052 | [6] 0.005 | [7] -0.021 | [8] -0.071 | [9] -0.057 | IRAK-1-4 Inhibitor I -0.073 | ibrutinib -0.051 | [10] -0.193 | ralimetinib 0.06 | [11] -0.052 | [12] -0.354 | [13] 0.066 | pinometostat 0.166 | [14] -0.005 | [15] -0.132

RRP9 (UniProt O43818)
Chain of UniProt O43818 (O43818 whole entry, looked up): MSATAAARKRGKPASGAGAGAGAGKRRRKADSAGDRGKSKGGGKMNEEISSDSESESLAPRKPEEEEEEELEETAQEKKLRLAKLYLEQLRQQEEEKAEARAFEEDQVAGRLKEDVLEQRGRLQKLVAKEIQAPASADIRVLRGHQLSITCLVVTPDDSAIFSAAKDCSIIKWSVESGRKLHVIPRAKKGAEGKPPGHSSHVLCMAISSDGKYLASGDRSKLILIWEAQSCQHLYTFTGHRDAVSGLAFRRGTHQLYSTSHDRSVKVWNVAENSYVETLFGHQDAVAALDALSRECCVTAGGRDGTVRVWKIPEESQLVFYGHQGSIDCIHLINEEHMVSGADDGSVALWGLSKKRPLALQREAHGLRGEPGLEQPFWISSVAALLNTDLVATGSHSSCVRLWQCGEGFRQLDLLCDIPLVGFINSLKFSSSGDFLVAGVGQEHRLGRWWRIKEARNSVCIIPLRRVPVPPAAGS
active: [15] -0.432
inactive: erlotinib 0.018 | [1] -0.04 | [2] -0.099 | [3] -0.004 | [4] -0.042 | [5] 0.03 | [6] -0.114 | [7] -0.085 | [8] -0.081 | [9] -0.016 | IRAK-1-4 Inhibitor I -0.043 | ibrutinib 0.017 | [10] -0.062 | ralimetinib 0.014 | [11] 0.133 | [12] -0.04 | [13] -0.002 | pinometostat 0.01 | [14] 0.136

RAB5C isoform 2 (UniProt P51148)
Chain of UniProt P51148 (P51148 whole entry, looked up): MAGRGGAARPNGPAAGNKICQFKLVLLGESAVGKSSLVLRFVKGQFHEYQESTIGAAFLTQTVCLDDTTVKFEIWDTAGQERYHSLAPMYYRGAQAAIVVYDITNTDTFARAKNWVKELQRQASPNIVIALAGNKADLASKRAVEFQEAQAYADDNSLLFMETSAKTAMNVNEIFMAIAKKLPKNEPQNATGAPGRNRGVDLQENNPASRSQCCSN
inactive: erlotinib 0 | [1] 0.042 | [2] 0.066 | [3] 0.015 | [4] -0.083 | [5] 0.014 | [6] 0.012 | [7] 0.015 | [8] -0.003 | [9] 0.043 | IRAK-1-4 Inhibitor I 0.015 | ibrutinib 0.017 | [10] 0.039 | ralimetinib 0.027 | [11] -0.012 | [12] 0.064 | [13] -0.042 | pinometostat -0.028 | [14] 0.028 | [15] -0.032

SERINC3 (UniProt Q13530)
inactive: erlotinib -0.051 | [1] 0.016 | [2] -0.064 | [3] 0.041 | [4] -0.043 | [5] 0.063 | [6] 0.006 | [7] 0.029 | [8] 0.007 | [9] 0.06 | IRAK-1-4 Inhibitor I -0.006 | ibrutinib -0.01 | [10] -0.027 | ralimetinib -0.14 | [11] -0.304 | [13] 0.17 | pinometostat -0.01 | [14] 0 | [15] -0.039
active: [12] -0.399

RPA1 (UniProt P27694)
inactive: erlotinib 0.003 | [1] 0.07 | [2] 0.147 | [3] 0.008 | [4] -0.005 | [5] 0.003 | [6] 0.027 | [7] 0.075 | [8] -0.013 | [9] -0.021 | IRAK-1-4 Inhibitor I -0.026 | ibrutinib -0.022 | [10] -0.03 | ralimetinib -0.008 | [11] -0.053 | [12] -0.019 | [13] -0.027 | pinometostat -0.021 | [14] -0.007 | [15] 0.202

RBM4 (UniProt Q9BWF3)
Chain of UniProt Q9BWF3 (Q9BWF3 whole entry, looked up): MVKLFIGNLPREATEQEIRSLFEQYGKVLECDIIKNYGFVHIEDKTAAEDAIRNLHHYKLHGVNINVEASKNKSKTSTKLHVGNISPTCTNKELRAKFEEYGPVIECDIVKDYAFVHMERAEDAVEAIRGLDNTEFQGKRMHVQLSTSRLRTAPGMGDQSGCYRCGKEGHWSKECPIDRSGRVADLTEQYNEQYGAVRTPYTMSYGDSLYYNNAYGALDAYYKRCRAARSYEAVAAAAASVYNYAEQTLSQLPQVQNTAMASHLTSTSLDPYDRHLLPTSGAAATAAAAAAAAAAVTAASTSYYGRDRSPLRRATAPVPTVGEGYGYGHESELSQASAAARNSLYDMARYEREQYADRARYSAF
inactive: erlotinib 0.02 | [1] 0 | [2] -0.102 | [3] 0.011 | [4] -0.012 | [5] 0.054 | [6] -0.041 | [7] -0.035 | [8] 0.012 | [9] -0.009 | IRAK-1-4 Inhibitor I -0.038 | ibrutinib -0.023 | [10] -0.083 | ralimetinib 0.099 | [11] 0.019 | [12] -0.136 | [13] 0.074 | pinometostat 0.076 | [14] 0.007 | [15] -0.027

RPS3 (UniProt P23396)
inactive: erlotinib -0.136 | [1] -0.072 | [2] -0.224 | [3] 0.061 | [4] -0.026 | [5] -0.027 | [6] -0.073 | [7] -0.03 | [8] 0.093 | [9] -0.156 | IRAK-1-4 Inhibitor I -0.091 | ibrutinib 0.02 | [10] 0.051 | ralimetinib 0.034 | [11] 0.005 | [12] -0.096 | [13] 0.016 | pinometostat 0.128 | [14] 0.031
active: [15] -0.497

SIRT2 (UniProt Q8IXJ6)
Chain of UniProt Q8IXJ6 (Q8IXJ6 whole entry, looked up): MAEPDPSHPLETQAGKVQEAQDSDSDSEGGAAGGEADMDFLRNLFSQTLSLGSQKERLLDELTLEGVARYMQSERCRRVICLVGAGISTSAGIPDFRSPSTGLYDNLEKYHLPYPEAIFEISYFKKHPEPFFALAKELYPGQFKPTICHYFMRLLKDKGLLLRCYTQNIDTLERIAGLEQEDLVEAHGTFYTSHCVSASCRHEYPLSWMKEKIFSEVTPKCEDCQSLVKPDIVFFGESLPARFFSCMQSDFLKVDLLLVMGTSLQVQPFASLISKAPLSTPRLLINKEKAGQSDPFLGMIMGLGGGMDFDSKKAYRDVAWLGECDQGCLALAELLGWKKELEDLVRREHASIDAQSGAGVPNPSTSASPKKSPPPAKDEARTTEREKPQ
inactive: erlotinib 0.03 | [1] 0.055 | [2] 0.001 | [3] 0.054 | [4] -0.113 | [5] 0.017 | [6] 0.051 | [7] 0.029 | [8] 0.025 | [9] 0.016 | IRAK-1-4 Inhibitor I 0.047 | ibrutinib -0.003 | [10] -0.003 | ralimetinib -0.023 | [11] 0.041 | [12] -0.033 | [13] 0.028 | pinometostat -0.002 | [14] -0.075 | [15] -0.022

RBIS (UniProt Q8N0T1)
Chain of UniProt Q8N0T1 (Q8N0T1 whole entry, looked up): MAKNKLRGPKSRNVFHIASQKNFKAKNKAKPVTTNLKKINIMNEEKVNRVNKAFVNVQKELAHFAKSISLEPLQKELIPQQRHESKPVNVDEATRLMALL
inactive: erlotinib -0.051 | [1] 0.015 | [2] -0.038 | [3] 0.044 | [4] 0.007 | [5] 0.031 | [6] -0.121 | [7] -0.083 | [8] 0.037 | [9] -0.093 | IRAK-1-4 Inhibitor I -0.038 | ibrutinib 0.019 | [10] -0.109 | ralimetinib -0.021 | [11] 0.083 | [12] -0.001 | pinometostat 0.044 | [14] 0.066
active: [13] 0.281 | [15] -0.478

RETSAT (UniProt Q6NUM9)
Chain of UniProt Q6NUM9 (Q6NUM9 whole entry, looked up): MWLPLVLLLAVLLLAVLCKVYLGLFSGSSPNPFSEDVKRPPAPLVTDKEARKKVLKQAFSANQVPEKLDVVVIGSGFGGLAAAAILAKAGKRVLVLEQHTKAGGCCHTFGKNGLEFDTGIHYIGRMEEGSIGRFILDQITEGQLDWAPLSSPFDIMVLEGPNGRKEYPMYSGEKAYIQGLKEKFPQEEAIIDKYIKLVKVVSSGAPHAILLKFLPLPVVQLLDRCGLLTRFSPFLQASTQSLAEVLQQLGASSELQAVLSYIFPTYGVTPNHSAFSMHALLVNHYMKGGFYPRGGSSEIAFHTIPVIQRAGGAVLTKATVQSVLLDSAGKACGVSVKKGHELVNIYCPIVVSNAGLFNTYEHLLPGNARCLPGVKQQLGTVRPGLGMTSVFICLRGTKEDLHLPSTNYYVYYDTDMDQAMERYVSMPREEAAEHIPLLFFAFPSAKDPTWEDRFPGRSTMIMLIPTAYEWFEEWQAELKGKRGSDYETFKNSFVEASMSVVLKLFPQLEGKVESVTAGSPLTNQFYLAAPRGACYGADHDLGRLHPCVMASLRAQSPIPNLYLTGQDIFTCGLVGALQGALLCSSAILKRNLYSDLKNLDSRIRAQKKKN
inactive: erlotinib 0.044 | [1] -0.149 | [2] 0.132 | [4] 0.052 | [5] 0.002 | [6] 0.056 | [7] 0.144 | [8] -0.126 | [9] 0.194 | IRAK-1-4 Inhibitor I -0.09 | ibrutinib 0.042 | [10] 0.01 | ralimetinib 0.012 | [11] 0.178 | [12] -0.048 | [13] -0.007 | pinometostat -0.012 | [14] -0.037 | [15] 0.059
active: [3] 0.502

RBM39 (UniProt Q14498)
Chain of UniProt Q14498 (Q14498 whole entry, looked up): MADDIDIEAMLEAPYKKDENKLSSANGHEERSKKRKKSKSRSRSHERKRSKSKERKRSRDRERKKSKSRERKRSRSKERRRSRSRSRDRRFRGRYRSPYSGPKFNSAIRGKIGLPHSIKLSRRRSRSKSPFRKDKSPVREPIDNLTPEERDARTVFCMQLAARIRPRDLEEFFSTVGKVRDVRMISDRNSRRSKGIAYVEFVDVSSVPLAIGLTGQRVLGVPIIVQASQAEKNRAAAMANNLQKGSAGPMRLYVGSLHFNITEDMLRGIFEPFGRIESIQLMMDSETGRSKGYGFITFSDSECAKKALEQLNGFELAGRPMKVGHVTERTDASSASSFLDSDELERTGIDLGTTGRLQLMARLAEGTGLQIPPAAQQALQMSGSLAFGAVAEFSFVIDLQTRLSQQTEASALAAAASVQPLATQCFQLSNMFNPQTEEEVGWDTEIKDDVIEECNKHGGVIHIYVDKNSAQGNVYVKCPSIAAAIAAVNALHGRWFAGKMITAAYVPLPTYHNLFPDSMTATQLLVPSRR
active: [10] -0.497
inactive: erlotinib 0.087 | [1] 0.074 | [2] 0.013 | [3] -0.028 | [4] -0.021 | [5] -0.052 | [6] -0.022 | [7] -0.168 | [8] -0.071 | [9] -0.232 | IRAK-1-4 Inhibitor I -0.193 | ibrutinib 0 | ralimetinib 0.044 | [11] -0.028 | [12] -0.267 | [13] 0.043 | pinometostat 0.042 | [14] -0.022 | [15] 0.104

SERINC1 (UniProt Q9NRX5)
inactive: erlotinib -0.034 | [1] -0.023 | [2] -0.006 | [3] 0.096 | [4] -0.026 | [5] 0.085 | [6] 0.018 | [7] 0.149 | [8] 0.115 | [9] -0.031 | IRAK-1-4 Inhibitor I 0 | ibrutinib 0.023 | [10] 0 | ralimetinib -0.106 | [11] -0.235 | [13] 0.095 | pinometostat -0.022 | [14] 0.038 | [15] 0
active: [12] -0.568

RPS6KA2 isoform 2 (UniProt Q15349)
Chain of UniProt Q15349 (Q15349 whole entry, looked up): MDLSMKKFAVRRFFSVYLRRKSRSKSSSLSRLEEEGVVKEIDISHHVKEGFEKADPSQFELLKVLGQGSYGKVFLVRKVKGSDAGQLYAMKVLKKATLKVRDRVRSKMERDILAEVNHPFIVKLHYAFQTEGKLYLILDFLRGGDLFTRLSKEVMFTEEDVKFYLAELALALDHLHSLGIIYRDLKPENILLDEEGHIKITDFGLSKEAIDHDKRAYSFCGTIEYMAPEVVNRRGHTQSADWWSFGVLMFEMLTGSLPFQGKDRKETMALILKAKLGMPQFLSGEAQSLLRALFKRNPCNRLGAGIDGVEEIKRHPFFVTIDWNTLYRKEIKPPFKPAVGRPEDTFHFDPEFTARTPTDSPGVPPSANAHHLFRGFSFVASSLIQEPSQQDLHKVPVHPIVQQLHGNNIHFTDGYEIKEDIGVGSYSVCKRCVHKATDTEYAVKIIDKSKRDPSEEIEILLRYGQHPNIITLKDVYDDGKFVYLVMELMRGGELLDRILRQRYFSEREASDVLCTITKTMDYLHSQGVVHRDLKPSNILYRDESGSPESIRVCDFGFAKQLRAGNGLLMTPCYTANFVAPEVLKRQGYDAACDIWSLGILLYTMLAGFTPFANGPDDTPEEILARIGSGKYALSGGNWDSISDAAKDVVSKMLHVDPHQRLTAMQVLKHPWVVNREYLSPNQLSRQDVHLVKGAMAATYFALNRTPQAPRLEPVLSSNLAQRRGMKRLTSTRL
inactive: erlotinib 0.008 | [1] 0.092 | [2] -0.068 | [3] 0.075 | [4] 0.07 | [5] 0.06 | [6] -0.132 | [8] -0.058 | [9] -0.004 | IRAK-1-4 Inhibitor I 0.001 | ibrutinib -0.066 | [10] -0.178 | [11] -0.082 | [12] -0.082 | [13] 0.07 | pinometostat 0.01 | [14] 0.016 | [15] 0.006
active: [7] -0.473 | ralimetinib -0.492
